Results: PubChem BioAssay (Tox21)
Results filed as inconclusive are left out. Where a call stands in place of a potency, no number is given. Activity calls are given as the source filed them. Calls follow the shape of the dose curve; as a rule, active = well fitted activation curve with a large enough effect in the repeat runs; inconclusive = weak or mixed curves; inactive = flat fitted curve, though single readings scatter.

Experiment: A CellTox Green Cytotoxicity Assay to monitor cytotoxicity in HEK293 cells - 16 hour (AID 1224888); also: nearly all actives have a fitted effect of over 35% in size
Details: CellTox Green fluorescence; series mostly up to 76.8 µM
From the text: National Center for Advancing Translational Sciences [NCATS]
NIH Chemical Genomics Center [NCGC]
U.S. Environmental Protection Agency [EPA]
National Institutes of Environmental Health Sciences [NIEHS]
National Toxicology Program [NTP]
Cell-based models are critical for drug discovery. Determining the natural cytotoxic effects resulting from test compounds is an essential research activity. A CellTox Green Cytotoxicity Assay to monitor cytotoxicity in real time of continues cell culture during 40 hours of the compound treatment was used to screen Tox21 10K library compounds in Hek293 cells. CellTox Green Cytotoxicity Assay is a nonlytic, homogeneous, biofluorescent method to measure cytotoxicity in cell culture after experimental manipulation. The assay system uses a proprietary asymmetric cyanine dye that is excluded from viable cells but preferentially stains the dead cell's DNA. […] Viable cells produce no appreciable increases in fluorescence. Therefore, the fluorescence signal produced by the binding interaction with dead cell DNA is proportional to cytotoxicity.
The mixture of Hek293 cell suspension and reagents were dispensed at 600cells/6 ul/well in 1536-well tissue culture treated black solid bottom plates using a Multidrop dispenser. After the assay plates were incubated at a 37 C/5% CO2 incubator for 5 hours, 23 nL of compounds dissolved in DMSO, positive and negative controls was transferred to the assay plate by a pintool work station. The plates were incubated at 37 C for 40 hours. The fluorescence intensity were measured at 0h, 8h, 16h, 24h, 32h and 40h time points using ViewLux plate reader during compound treatment.

| Structure (SMILES) | Potency |
| --- | --- |
| N[C@@H](Cc1c[nH]c2ccc(O)cc12)C(=O)O | inactive |
| Oc1cccc(O)c1 | inactive |
| CCCCNC(=O)NS(=O)(=O)c1ccc(N)cc1 | inactive |
| COc1cc2c(c(OC)c1OC)-c1ccc(OC)c(=O)cc1[C@@H](NC(C)=O)CC2 | inactive |
| CCCCCCCC(=O)OCC(O)CO (stereo not given) | inactive |
| O=c1cc[nH]c(=O)[nH]1 | inactive |
| CCOC(=O)C(C)(C)Oc1ccc(Cl)cc1 | inactive |
| Cc1cccc(Nc2cc(Cl)nc(SCC(=O)O)n2)c1C | inactive |
| OC[C@@H](O)[C@@H](O)[C@H](O)[C@H](O)CO | inactive |
| C[C@]12C[C@H](O)[C@H]3[C@@H](CCC4=CC(=O)CC[C@@]43C)[C@@H]1CC[C@@H]2C(=O)CO | inactive |
| CN/C(=C\[N+](=O)[O-])NCCSCc1ccc(CN(C)C)o1 | inactive |
| CC(C)(C)CC(C)(C)c1ccc(O)c(-n2nc3ccccc3n2)c1 | inactive |
| C/C=C/c1ccc(O)c(OC)c1 | inactive |
| COc1ccc(O)cc1 | inactive |
| C[C@]12CC[C@@H]3c4ccc(O)cc4C[C@@H](CCCCCCCCCS(=O)CCCC(F)(F)C(F)(F)F)[C@H]3[C@@H]1CC[C@@H]2O (stereo not given in full) | inactive |
| COC1=CC(=O)C[C@@H](C)[C@]12Oc1c(Cl)c(OC)cc(OC)c1C2=O | inactive |
| CCN1CCCC1=O | inactive |
| Cc1cnc(NC(=O)C2=C(O)c3ccccc3S(=O)(=O)N2C)s1 | inactive |
| CC1=NN(c2ccccc2)C(=O)C1 | inactive |
| OCCCc1ccccc1 | inactive |

| Structure (SMILES) | Potency |
| --- | --- |
| CC(C)(C)NCC(O)c1ccc(O)c(CO)c1 (stereo not given) | inactive |
| CN(C)C=O | inactive |
| C=C(C)OC(C)=O | inactive |
| CCCCCCCCOc1ccc(C(=O)c2ccccc2)c(O)c1 | inactive |
| Cc1cccc(C)c1O | inactive |
| CC1(C)O[C@@H]2[C@@H](CO[C@@]3(COS(N)(=O)=O)OC(C)(C)O[C@@H]23)O1 | inactive |
| N[C@@H](Cc1c[nH]c2ccccc12)C(=O)O | inactive |
| Nc1ccc(N=Nc2ccccc2)c(N)n1 | inactive |
| COC(=O)c1ccc(O)cc1 | inactive |
| CC(=O)/C=C/C1=C(C)CCCC1(C)C | inactive |
| COc1ccccc1O | inactive |
| CCCCOC(=O)CCCCCCCCC(=O)OCCCC | inactive |
| Cc1c(N(C)CS(=O)(=O)O)c(=O)n(-c2ccccc2)n1C | inactive |
| COc1ccc(C(=O)c2ccccc2)c(O)c1 | inactive |
| COC(=O)c1ccc(C=O)cc1 | inactive |
| C#C[C@]1(O)CC[C@H]2[C@@H]3CCc4cc(O)ccc4[C@H]3CC[C@@]21C | inactive |
| CC(=O)c1ccc(S(=O)(=O)NC(=O)NC2CCCCC2)cc1 | inactive |
| CC(C)CC(C)CC(O)CC(C)C (stereo not given) | inactive |
| c1ccc2[nH]c(-c3cscn3)nc2c1 | inactive |
| CN(C)Cc1cc(CN(C)C)c(O)c(CN(C)C)c1 | inactive |
